This is an account of results in PubChem BioAssay AID463212 (Sanford-Burnham Center for Chemical Genomics, 2010).

For orientation: inhibition means the drop in the measured response relative to a control, in per cent.

Out of some 330,000 compounds screened, about 4,400 (1.3%) were called active. For the sample, actives were picked, then their nearest neighbours and some compounds at random. A number with no mark means an inactive call.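 How the source made its calls: active means growth inhibition of the mutant yeast at or above 50%; inactive means the rest.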

The assay can be described thus: growth inhibition of tim23-1 ts yeast – luminescence, uHTS, primary screen (AID 463212).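 Further: temperature-sensitive mutant grown at 25 °C; plate controls were DMSO-treated mutant yeast for no effect and medium wells lacking yeast for full effect.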 The settings on record: S. cerevisiae tim23-1 growth, BacTiter-Glo luminescence, 24 h; at 20 µM; stronger effect = higher value.
As for `COc1ccccc1NC(=O)c1ccc(N2CC3CC(C2)c2cccc(=O)n2C3)c(NC(=O)c2cccnc2)c1` (stereo not given), the inhibition is -0.075%.

`COc1cc(NS(=O)(=O)c2ccc3ccccc3c2)c2ncccc2c1`: the inhibition was 26.4%.

Turning to `O=C(Nc1ccccc1)c1nnsc1S(=O)(=O)c1ccc(Cl)cc1`, the inhibition is 59.8% (active).

Consider `CC(C)(C)OC(=O)CNC(=O)c1[nH]cnc1C(=O)N[C@@H](CCCCN)C(=O)OC(C)(C)C`, for which the inhibition is -2.18%.

`Cc1ccc(Nc2nc(-c3ccc(O)cc3O)cs2)nc1`: the inhibition is 65.9% (active).

`Cc1ccc2c(N)c(C(=O)c3ccccc3)sc2n1`: the inhibition is 48.6%.

With `O=C(NC(=S)NC1CCCCC1)c1ccc(Cl)cc1`, the inhibition was 67.3% (active).

Consider `CCCc1cc(=O)[nH]c(SCC(=O)N2C(C)CCCC2C)n1` (stereo not given), for which the inhibition was 0.431%.

With `Cc1ccc(-c2ccc(/C=N/NC(=O)CN3CCOCC3)o2)cc1[N+](=O)[O-]`, the inhibition is 55.9% (active).

For the compound `Cc1csc(NC(=S)Nc2cccc(Cl)c2)n1`, the inhibition is 48.7%.

On to `Oc1cccc(/C=N/Nc2ccc(Cl)nn2)c1O`, for which the inhibition was 24.4%.

On to `CSc1ccc(S(=O)(=O)NC2CCCCC2)cc1`, for which the inhibition was 31.1%.

`CC(=O)NC(Cc1ccccc1)C(=O)NC1CCN(c2ncccc2[N+](=O)[O-])CC1` (stereo not given): the inhibition was 10.9%.

With `COc1cc(N2C(=O)CSC2=S)cc(OC)c1OC`, the inhibition was 23.9%.

As to `CC(=O)n1c(C=Nc2ccccc2)c(O)c2ccccc21`, the inhibition was 10.8%.

As to `CSc1nccc(NC(=O)c2ccc(C(C)(C)C)cc2)n1`, the inhibition is 42.9%.

Regarding `O=C(COc1ccc(F)cc1Br)NCC1COc2ccccc2O1` (stereo not given), the inhibition was 25%.

As for `CC1CN(C(=O)c2cc(COc3c(F)cccc3F)on2)CCN1C` (stereo not given), the inhibition is 8.91%.

With `Cc1cc(C)c(-c2c(O)c3ccccc3n(C)c2=O)c(C)c1`, the inhibition is 4.89%.

As for `CCN1/C(=C\c2ccc3ccccc3[n+]2CC)Sc2cc(C)ccc21`, the inhibition is 51.5% (active).

With `CC(=O)O[C@H]1CC[C@@]2(C)[C@@H](CC[C@@H]3[C@@H]2CC[C@]2(C)[C@@H](C(C)(C)O)C[C@@H]32)C1`, the inhibition was 28.2%.

Regarding `O=C(Nc1nnc(SCc2c(Cl)cccc2Cl)s1)C1CCCO1` (stereo not given), the inhibition was 52.3% (active).

For `O=C(OCc1cc2ccccc2[nH]c1=O)c1cccnc1`, the inhibition is -4.57%.

In the case of `CCN(CC(=O)Nc1cc(Cl)ccc1C)C(=O)CSCc1ccccc1`, the inhibition is 18.4%.

Take `Cc1ccc(OCCCCN2CCCCC2)c(Br)c1`: the inhibition is 16.7%.

Regarding `S=C(NNC(=S)NC1CC2CCC1C2)NC1CC2C=CC1C2` (stereo not given), the inhibition is 13.8%.

With `CC(CC(=O)N1CCN(c2ccccc2)CC1)S(=O)(=O)c1ccc2c(c1)NC(=O)CS2` (stereo not given), the inhibition was -6.88%.

In the case of `CCc1ccccc1NC1c2ccccc2C(=O)N1c1cccnc1` (stereo not given), the inhibition is -9.01%.

Turning to `Oc1ccccc1-c1cc(-c2ccc(Cl)cc2)n[nH]1`, the inhibition is 56.4% (active).

In the case of `CCOc1ccc(NC(=O)CCC(=O)N/N=C/c2ccc([N+](=O)[O-])s2)cc1`, the inhibition is 79.1% (active).

As for `CN1CCN(c2nc(Nc3ccc(O)cc3)nc3ccccc23)CC1`, the inhibition was -37.1%.

On to `CCOC(=O)C1CCCN(S(=O)(=O)c2ccc(-n3cnnn3)c(C)c2)C1` (stereo not given), for which the inhibition is 2.62%.

For `COc1ccc([N+](=O)[O-])cc1-c1nc2ccccc2nc1-c1ccccc1`, the inhibition is 36.6%.

For `CCC(=O)Nc1ccc(C(=O)CSc2nnc(CNc3ccc(Cl)cc3)o2)cc1OC`, the inhibition is -7.17%.

Regarding `O=C(CCCN1C(=O)CCC1=O)Nc1ccc(Cl)c(C(F)(F)F)c1`, the inhibition was -4.71%.

`N#CC(Cc1cc2ccccc2n1S(=O)(=O)c1ccccc1)OCc1ccccc1` (stereo not given): the inhibition is 30.3%.

Turning to `O=C(COC(=O)C1CCCO1)Nc1nc(-c2ccc(F)cc2)cs1` (stereo not given), the inhibition was 11.2%.

On to `Nc1ccccc1SC(C[N+](=O)[O-])c1ccccc1` (stereo not given), for which the inhibition is 81.4% (active).

Take `Cc1ccc(C(=O)NCC(=O)NCc2cc(=O)n(C)c(=O)n2C)cc1`: the inhibition was 16.1%.

With `Cc1cc(C)c(S(=O)(=O)c2ccccc2)c(OC(=O)c2c(F)cccc2Cl)n1`, the inhibition is 64.7% (active).

With `Oc1ccc(/C=N/Nc2ccc(C(F)(F)F)cn2)cc1O`, the inhibition is 16.3%.

For `O=C1c2ccccc2S(=O)(=O)N1CC(O)Cn1c2ccccc2c2ccccc21` (stereo not given), the inhibition is 84.5% (active).

Take `CCS(=O)(=O)Nc1cccc(-c2cc(-c3ccccc3)c3cc(C)ccc3n2)c1`: the inhibition was 29.6%.

`CC(C)(C)c1ccc(C(=O)NNC(=O)Cc2ccccc2)cc1`: the inhibition is 8.91%.

As for `CC(C)(C)c1ccc(CN2C(=O)c3ccccc3S2(=O)=O)cc1`, the inhibition was 22.3%.

Take `O=C(Nc1cc(S(=O)(=O)N2CCOCC2)ccc1N1CCOCC1)c1c(F)cccc1Cl`: the inhibition is 14.4%.

As for `O=C1CCC[C@@H]2CC(N3CCCCC3)C[C@@H]3CCN1[C@H]23` (stereo not given in full), the inhibition is 29.3%.

With `Cc1cc(C)nc(S/C=C/C(=O)c2ccccc2)n1`, the inhibition is 83.3% (active).

Regarding `CC(C)c1ccc(S(=O)(=O)N2CCN(C(C)C(=O)NC3CCCC3)CC2)cc1` (stereo not given), the inhibition is 13.4%.

With `COc1cc(CC(=O)N/N=C/c2ccccc2)c([N+](=O)[O-])cc1OC`, the inhibition was 4.64%.

Take `Cc1ccc(N=Cc2c(O)n(-c3nccs3)c(=O)c3ccccc23)c(C)c1`: the inhibition was -3.15%.

For the compound `CCOc1ccc(CC(=O)NCCS(=O)(=O)N2CCN(c3ccccc3)CC2)cc1`, the inhibition was -7.53%.

On to `O=C(NOCc1ccccc1)c1cccc([N+](=O)[O-])c1`, for which the inhibition was 40.8%.

For the compound `O=C(N[C@@H]1C/C=C\C[C@@H](CC(=O)N(CCO)Cc2ccccc2)C(=O)N[C@H](Cc2ccccc2)COC1=O)OCC1c2ccccc2-c2ccccc21`, the inhibition was 22.7%.

Turning to `Cc1ccc(Cl)c(OCC(=O)N2CCc3ccccc3C2)c1`, the inhibition is 35.1%.

Consider `COc1ccccc1CNC(=O)C1Cc2ccccc2C(=O)O1` (stereo not given), for which the inhibition is 17.7%.

On to `CC(C)c1cc(C(=O)N/N=C/C(Br)=C/c2ccccc2)n[nH]1`, for which the inhibition is 34.3%.

With `O=C(CCc1ccccc1)NNC(=O)COc1ccc(Cl)cc1`, the inhibition is 7.58%.

For the compound `O=[N+]([O-])c1ccc2oc(-c3cccc(O)c3)nc2c1`, the inhibition is 29.8%.

On to `CSc1ncnc2sc(C)c(C)c12`, for which the inhibition is -2.76%.

For the compound `O=C(NCc1ccc2c(c1)OCO2)c1sccc1Br`, the inhibition is 11%.

Turning to `O=S(=O)(Nc1ccc(O)c2ccccc12)c1ccc(OC(F)(F)F)cc1`, the inhibition was 28.5%.

Regarding `Cc1ccc(C(=O)OC2CCCN(C)C2)cc1` (stereo not given), the inhibition was -2.9%.

`CN(C)C(=O)c1cc(Br)ccc1Cl`: the inhibition was -8.05%.

Consider `C#CCN1C(=O)C(O)(CC(=O)c2cc(OC)ccc2OC)c2ccccc21` (stereo not given), for which the inhibition was 30%.

For the compound `O=C1NC(c2ccccc2)Oc2ccccc21` (stereo not given), the inhibition is 22.9%.

Consider `CCC1=NN(C(=O)Cc2ccc([N+](=O)[O-])cc2)C(O)(c2ccc(Br)cc2)C1` (stereo not given), for which the inhibition was 50% (active).

As for `O=[N+]([O-])c1ccc(C=Nc2ccc(Cl)cc2Cl)s1`, the inhibition is 60.2% (active).

`CC(OC(=O)CCCc1c[nH]c2ccccc12)C(=O)Nc1ccc(S(N)(=O)=O)cc1` (stereo not given): the inhibition was 11.1%.

As for `COc1ccc2[nH]c(C(=O)N/N=C/c3cc(OC)c(OC)c(OC)c3)cc2c1`, the inhibition was 20.6%.

For the compound `CCCc1c(C(=O)Nc2ccc(F)cc2)cnn1-c1ccccc1`, the inhibition is 55.9% (active).

Consider `Cc1cccc(C)c1NC(=O)CN(C)C(=O)CCC(=O)c1ccccc1`, for which the inhibition was 15%.

As to `COC(C/C=C/C(=O)[C@@H](C)OCc1ccccc1)OC`, the inhibition was 56.2% (active).

Consider `COc1ccc(C(=O)O)cc1S(=O)(=O)NCc1cccnc1`, for which the inhibition was -0.937%.

In the case of `COCCn1c(C)cc(C(=O)CN2c3cccc4cccc(c34)S2(=O)=O)c1C`, the inhibition was 5.11%.

For the compound `CCOc1cc(/C=C2\SC(N3CCCCC3)=NC2=O)ccc1O`, the inhibition was 38.3%.

Take `Cc1cc(=O)cc(C)[nH]1`: the inhibition is 9.7%.

Consider `CCCC(=O)N1CCN(c2nnc(-c3ccc(C)cc3)c3ccccc23)CC1`, for which the inhibition is 50.5% (active).

Consider `COC(=O)c1ccc(-c2c(-c3ccccc3)ncc3cc(OC)c(OC)cc23)cc1`, for which the inhibition was 18.9%.

Consider `CCCCc1nccn1CCn1ccnc1CCCC`, for which the inhibition was 2.76%.

Take `O=C(NC(=S)Nc1cccc2c(O)cccc12)c1cccc(Br)c1`: the inhibition is 68.6% (active).

`Cc1cc(NC(=O)CSC2=NS(=O)(=O)c3cc(Cl)ccc3N2)no1`: the inhibition is 11.8%.

For the compound `O=c1nc2s/c(=C\c3ccco3)c(=O)n2nc1Cc1ccccc1`, the inhibition was 65.5% (active).

On to `O=C(c1ccccn1)c1ncc(C(F)(F)F)cc1Cl`, for which the inhibition was 3%.

Turning to `COc1ccc(-n2c(SCC(=O)Nc3ccc4c(c3)OCO4)nnc2C(C)N2CCCCC2)cc1` (stereo not given), the inhibition was 0.001%.

As for `CCn1c(SCc2cccc(C(=O)O)c2)nnc1-c1ccc(Cl)cc1`, the inhibition is 10.3%.

For the compound `Cc1ccc(-n2c(=O)c(C#N)cc3c(=O)n4ccccc4nc32)cc1C`, the inhibition is -9.74%.

For the compound `Cc1nc2ccccc2nc(=O)c1NNc1ccc([N+](=O)[O-])cc1`, the inhibition was -14.3%.

Regarding `Cc1nnc(SCC(=O)N(C(C)C)C(C)C)nc1C`, the inhibition is 8.73%.

For `CCOC(=O)Cc1cc(=O)[nH]c(/N=C(\N)Nc2ccc(OC)cc2)n1`, the inhibition is -4.74%.

As for `CCN(CC)CC(=O)Nc1sc2c(c1C(=O)c1ccccc1C)CCC2`, the inhibition was 32.5%.

On to `Cc1nn(Cc2ccc(F)cc2)c(C)c1NC(=O)c1cccnc1Cl`, for which the inhibition is 9.85%.

On to `COC(=O)c1sccc1NC(=O)COc1ccc(Cl)cc1`, for which the inhibition was 6.02%.

Regarding `O=S(=O)(c1ccc(SCc2ccc(Br)cc2)nc1)N1CCOCC1`, the inhibition was 6.55%.

`CCCc1[nH]nc2c1C(c1ccc(OC(=O)c3ccco3)cc1)C(C#N)=C(N)O2` (stereo not given): the inhibition is -11.4%.
